# Test results taken from PubChem BioAssay AID493175 (National Center for Advancing Translational Sciences (NCATS), 2011).
# Inconclusive results are not listed. Values without a mark were called inactive. Activity calls are given as the source filed them. The call rests on the fitted dose curve; in most records, active means well fitted curve in the direction sought with a large enough effect; inconclusive means small, poorly fitted or top-dose-only effect, or another doubt; inactive means no such curve, though single readings can be large or run the other way.
# Biological target: Luciferin 4-monooxygenase (Photinus pyralis) (UniProt P08659)
# Sequence (P08659 whole entry, looked up): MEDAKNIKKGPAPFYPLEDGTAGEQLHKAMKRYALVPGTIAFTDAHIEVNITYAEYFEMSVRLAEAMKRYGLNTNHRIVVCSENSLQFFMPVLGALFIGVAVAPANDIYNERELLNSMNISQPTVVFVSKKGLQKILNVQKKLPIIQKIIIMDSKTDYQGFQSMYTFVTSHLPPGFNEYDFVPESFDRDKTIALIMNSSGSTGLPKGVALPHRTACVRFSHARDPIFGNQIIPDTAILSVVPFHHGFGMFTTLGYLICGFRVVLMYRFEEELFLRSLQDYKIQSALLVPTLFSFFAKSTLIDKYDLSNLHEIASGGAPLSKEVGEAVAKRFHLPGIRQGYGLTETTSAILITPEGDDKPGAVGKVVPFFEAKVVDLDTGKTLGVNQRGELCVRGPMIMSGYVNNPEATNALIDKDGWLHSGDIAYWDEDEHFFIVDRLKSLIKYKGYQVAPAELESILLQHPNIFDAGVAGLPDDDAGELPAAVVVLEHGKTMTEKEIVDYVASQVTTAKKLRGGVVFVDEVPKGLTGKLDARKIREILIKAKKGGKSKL
# Assay: miR-21 counterscreen using purified firefly luciferase
# Conditions: purified P. pyralis luciferase, luminescence; series mostly up to 57.5 µM
# Excerpt: MLPCN Grant: 1 R21 NS059478-01 Assay Provider: Qihong Huang, The Wistar Institute NCGC Assay Overview: MicroRNAs (miRNAs) are endogenously encoded small (~20-25 nucleotides), nonprotein-coding RNAs that are involved in post-transcriptional repression of target messenger RNAs (mRNAs) (Le and Hannon, 2004). Estimated to be involved in the regulation of 30% of all protein-coding mRNAs (Filipowicz et al., 2008), miRNAs play a significant role in many biological processes including cellular differentiation and tissue development (Ghildiyal and Zamore, 2009). […] Compounds active in the miR-21 FLuc assay were clustered using Leadscope and active chemical series were prioritized based on chemical properties, potential for medicinal chemistry optimization, and SAR. Within each chemical series, representative compounds were re-acquired to test for activity in a secondary assay based on the quality of their CRC, efficacy, and potency. This secondary assay to determine if compounds active in the miR-21 FLuc assay were just luciferase inhibitors. Compounds found active in both the miR-21 FLuc and purified FLuc assays are considered as false positives. Keywords: NIH Roadmap, MLPCN, MLSMR, qHTS, miR-21, firefly luciferase, FLuc, miRNA.
# NCGC Assay Protocol Summary: Reagents: 50mM Tris acetate, pH 7.5; 10mM Mg acetate; 10uM D-luciferin (Sigma #L9504); 10uM ATP; 0.01% Tween-20; 0.05% BSA; 10nM P. pyralis luciferase (Sigma #L9506) Control compounds used were two known firefly luciferase inhibitors (compounds (2) and (5) in Auld et al., 2010), and DMSO. Assay Summary: Three microliters containing firefly luciferase substrates in buffer (final concentrations: 50mM Tris acetate, pH 7.5, 10mM Mg acetate, 0.01% Tween-20, 0.05% BSA, 10uM D-luciferin, and 10uM ATP) are dispensed into each well of a Greiner white, solid-bottom 1536-well format plate using a flying reagent dispenser (FRD). These assay plates were then treated with 23nL of compound or DMSO using a Kalypsys pin tool, which allows for delivery of a 6-point interplate titration of each compound to the assay plate (quantitative HTS), with a final compound concentrations ranging from approximately 60 µM to 7pM. One microliter of firefly luciferase in […] Tris-acetate buffer was then delivered by FRD to each well for a final enzyme concentration of 10nM. Luciferase activity was then measured using a ViewLux CCD imager (PerkinElmer), with an average exposure time of 2-30 seconds (2X binning, medium/high gain).
Structure (SMILES),outcome,"activity change, negative = inhibition"
Cc1cc(C)c2c(N)c(C(=O)Nc3ccccc3F)sc2n1,inactive,
CCC(C)S(=O)(=O)c1oc(-c2cccs2)nc1S(=O)(=O)c1ccccc1 (stereo not given),inactive,
COc1ccc(NC(=O)CSc2nc(SC)ns2)c(OC)c1,inactive,
CCc1ccc2oc(C(=O)Nc3nonc3CC)c(C)c2c1,inactive,
CCS(=O)(=O)c1oc(-c2ccc(F)cc2)nc1S(=O)(=O)c1ccccc1,inactive,
Cc1ccccc1Nc1nc(N)nc(CN(C)c2ccccc2)n1,inactive,
C/C(=N\NC(=O)c1ccncc1)c1ccc(NC(=O)c2ccc(Cl)cc2)cc1,inactive,
CC(C)(C)c1ccc(NC(=O)CSc2nnc(-c3n[nH]c4ccccc34)o2)cc1,inactive,
Cc1cc(C)cc(NC(=O)CSc2nnc(-c3ccccc3C)o2)c1,inactive,
CCCn1c(=O)c2sccc2n2c(CCCC(=O)Nc3ccc(Oc4ccc(Cl)cc4)cc3)nnc12,inactive,
Nc1c(C(=O)Nc2ccccc2Br)sc2nc(-c3cccs3)ccc12,inactive,
CC(C)(C)C1CCc2nc(NC(=O)Cc3cn4ccsc4n3)sc2C1 (stereo not given),,0.54% [at 2.3 µM]
COc1ccc(NC(=O)CSc2nnc(-c3cccs3)o2)cc1,inactive,
COc1cc(Cl)c(C)cc1Nc1c2c(nc3ccccc13)CCC2,inactive,
Cc1cccc(-n2nnc(-c3nc(-c4cccs4)no3)c2N)c1,inactive,
Fc1ccccc1CSc1nnc(-c2cnccn2)n1Cc1ccco1,inactive,
COc1ccc(NCc2cccn2-c2nnc(N3CCC(C)CC3)s2)c(OC)c1,inactive,
Cc1ccc(-c2nc3cnccn3c2Nc2ccccc2)o1,inactive,
C/C(=N\NC(=O)c1cccs1)c1ccncc1,inactive,
Cc1ccc(-n2nnc(-c3nsc(NC(=O)c4ccccc4)n3)c2C)cc1,inactive,

Structure (SMILES),outcome,"activity change, negative = inhibition"
COc1ccc(-c2nc(SCc3ccccc3)n(S(C)(=O)=O)n2)cc1,inactive,
Cc1cccc(-c2nsc(SCC(=O)Nc3ccc4c(c3)OCO4)n2)c1,inactive,
CCC(Oc1ccccc1F)C(=O)N1CCC(c2nc3ccccc3s2)CC1 (stereo not given),inactive,
c1ccc(CSc2nnc3ccc(-c4cccs4)nn23)nc1,inactive,
Cc1c(-c2nnc(SCC(=O)Nc3ccccc3F)o2)nnn1-c1ccc(F)cc1,inactive,
Cc1ccc(-n2nnc(-c3nc(-c4cccs4)no3)c2N)cc1C,inactive,
Cc1c(-c2nsc(NC(=O)c3cccs3)n2)nnn1-c1ccc(Cl)cc1,inactive,
CCS(=O)(=O)c1ncc(Cl)c(C(=O)N(Cc2ccccc2)c2ccc(OC)cc2)n1,inactive,
Cc1cc(SCC(=O)Nc2nsc(-c3ccc(C(C)(C)C)cc3)n2)nc2ccccc12,inactive,
CCc1nonc1NC(=O)c1oc2ccc(C)cc2c1C,inactive,
COc1ccc(Nc2cc(C(=O)NCCCN3CCN(c4ccc(OC)cc4)CC3)c3ccccc3n2)cc1,inactive,
Cc1ccccc1OCCn1cnc2c(N)ncnc21,inactive,
Nc1c(-c2nc(-c3ccncc3)no2)nnn1CC(=O)Nc1ccccc1,inactive,
CS(=O)(=O)c1ncc(Cl)c(C(=O)Nc2ccc3ccccc3c2)n1,inactive,
COc1ccccc1CNC(=O)CCC1N=C2c3ccccc3N=C(SCc3cccc(Cl)c3)N2C1=O (stereo not given),inactive,
Cc1ccc(Nc2ncnc(N)n2)cc1C,inactive,
CC(C)S(=O)(=O)c1oc(-c2cccs2)nc1S(=O)(=O)c1ccc(F)cc1,inactive,
Cc1cccc(N2CCN(C(=O)C3CCN(c4ncnc5c4nc4n5CCCCC4)CC3)CC2C)c1 (stereo not given),inactive,
COc1cccc(NC(=O)CSc2nnc(-c3cccs3)o2)c1,inactive,
COc1ccc(OCC(=O)Nc2ccc(-c3nc4cc(Cl)ccc4o3)cc2)cc1,inactive,
